Test results as given in PubChem BioAssay (Tox21).
Results filed as inconclusive are left out. Calls of active or inactive are those of the source. Unless noted, calls follow the shape of the dose curve; as a rule, active = well fitted curve in the direction sought with a large enough effect in the repeat runs; inconclusive = weak or mixed curves; inactive = no such curve, though single readings can be large; an effect the other way counts as inactive or inconclusive.

Tests used:
[1] = qHTS assay to identify small molecule antagonists of the estrogen related receptor (ERR) signaling pathway from Tox21 library - cell viability counter screen (AID 1224834); also: nearly all actives have a fitted effect of over 30% in size
Procedure, shortened: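 ERR cells, 2,000/well; 6 h settle at 37 C/5% CO2; pin-tool compound transfer in DMSO; 17.5 h at 37 C; CellTiter-Fluor, 30 min; fluorescence intensity.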

[2] = qHTS assay to identify small molecule agonists of the constitutive androstane receptor (CAR) signaling pathway - cell viability counter screen (AID 1224836); also: nearly all actives have a fitted effect of over 45% in size
Procedure, shortened: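 Fluorescence from CellTiter-Fluor indicates live cells after 23 h exposure. The human hepatoma line expresses hCAR and a CYP2B6-2.2kb reporter. Incubation medium contains 0.75 uM PK11195 (final).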

[3] = qHTS assay to identify small molecule antagonists of the constitutive androstane receptor (CAR) signaling pathway - cell viability counter screen (AID 1224837); also: nearly all actives have a fitted effect of over 45% in size
Procedure, shortened: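 Viability was measured with CellTiter-Fluor in a HepG2 line carrying stably transfected hCAR and a CYP2B6-2.2kb construct. Cells were exposed for 23 hr at 37 C to 15 compound concentrations with 50 nM CITCO as agonist.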

[4] = target: Nuclear receptor subfamily 1 group I member 3 (Homo sapiens) (UniProt Q14994); assay: qHTS assay to identify small molecule antagonists of the constitutive androstane receptor (CAR) signaling pathway (AID 1224838);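 also: HepG2 cells stably expressing hCAR with CYP2B6 luciferase reporter stimulated by CITCO; nearly all actives have a fitted effect of over 40% in size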
Sequence of Nuclear receptor subfamily 1 group I member 3 (Homo sapiens) (Q14994 whole entry, looked up): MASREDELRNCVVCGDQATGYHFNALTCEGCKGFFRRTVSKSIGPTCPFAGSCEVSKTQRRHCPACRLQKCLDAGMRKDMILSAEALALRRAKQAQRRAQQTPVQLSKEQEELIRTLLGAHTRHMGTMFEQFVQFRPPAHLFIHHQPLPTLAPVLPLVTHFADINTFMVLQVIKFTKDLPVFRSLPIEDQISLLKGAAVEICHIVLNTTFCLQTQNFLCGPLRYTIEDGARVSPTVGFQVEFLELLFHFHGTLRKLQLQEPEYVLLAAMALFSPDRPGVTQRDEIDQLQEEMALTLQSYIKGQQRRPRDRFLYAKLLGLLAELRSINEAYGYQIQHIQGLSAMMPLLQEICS
Procedure, shortened: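 Antagonist mode used CITCO at a final 50 nM to activate CAR in human hepatoma HepG2 cells carrying stable hCAR and a 2.2 kb CYP2B6 promoter-luciferase construct. Compounds were tested at 15 concentrations over 24 h, with luminescence as the end point.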

[5] = target: Nuclear receptor subfamily 1 group I member 3 (Homo sapiens) (UniProt Q14994); assay: qHTS assay to identify small molecule agonists of the constitutive androstane receptor (CAR) signaling pathway (AID 1224839); also: nearly all actives have a fitted effect of over 15% in size
Procedure, shortened: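 Stable hCAR/CYP2B6-2.2kb HepG2 line in DMEM with 10% FBS; compounds (15 concentrations) and 0.75 uM PK11195 final, 24 h at 37 C/5% CO2, then ONE-Glo luminescence after 30 min.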

[6] = qHTS assay to identify small molecule antagonists of the estrogen related receptor signaling pathway with the pleiotropic PPARgamma coactivator (PGC) from Tox21 10K library - cell viability counter screen (AID 1224840; active = well fitted cell-killing curve with a large enough effect in the repeat runs, not every such curve was filed as active; also: nearly all actives have a fitted effect of over 40% in size)
Procedure, shortened: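 Multiplexed viability counter screen in the PGC/ERR cell line: cells treated with DMSO-dissolved compounds for 17.5 hours at 37 C, then viability measured as CellTiter-Fluor fluorescence.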

[7] = target: Thyrotropin receptor (Homo sapiens) (UniProt P16473); assay: qHTS assay to identify small molecule agonists of the thyroid stimulating hormone receptor (TSHR) signaling pathway (AID 1224843; calls by dose curve; also: nearly all actives have a fitted effect of over 45% in size)
Sequence of Thyrotropin receptor (Homo sapiens) (P16473 whole entry, looked up): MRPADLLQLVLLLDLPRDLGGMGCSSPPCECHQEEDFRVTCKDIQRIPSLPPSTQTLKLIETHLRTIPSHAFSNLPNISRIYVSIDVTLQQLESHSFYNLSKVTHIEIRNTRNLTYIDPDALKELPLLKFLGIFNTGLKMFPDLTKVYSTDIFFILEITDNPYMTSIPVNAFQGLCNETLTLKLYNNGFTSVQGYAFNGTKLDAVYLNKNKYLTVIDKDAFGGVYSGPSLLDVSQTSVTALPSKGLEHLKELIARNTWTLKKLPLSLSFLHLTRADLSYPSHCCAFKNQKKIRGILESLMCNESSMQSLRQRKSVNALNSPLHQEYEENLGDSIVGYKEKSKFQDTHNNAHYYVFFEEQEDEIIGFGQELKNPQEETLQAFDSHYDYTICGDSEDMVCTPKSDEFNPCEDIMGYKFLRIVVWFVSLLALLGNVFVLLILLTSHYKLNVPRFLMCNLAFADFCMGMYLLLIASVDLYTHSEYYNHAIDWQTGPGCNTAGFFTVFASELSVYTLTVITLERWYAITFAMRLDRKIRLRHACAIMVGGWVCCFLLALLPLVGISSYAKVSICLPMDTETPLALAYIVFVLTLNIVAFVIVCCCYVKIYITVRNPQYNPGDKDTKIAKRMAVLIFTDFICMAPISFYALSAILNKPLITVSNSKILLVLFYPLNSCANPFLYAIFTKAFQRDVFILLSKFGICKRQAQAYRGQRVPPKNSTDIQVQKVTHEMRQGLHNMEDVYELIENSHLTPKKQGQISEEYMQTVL
Procedure, shortened: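 Using 15 concentrations per compound in triplicate, cAMP production was monitored in TSHR-HEK293 cells after 30 min compound incubation at RT; HTRF reagents followed, with fluorescence intensity recorded after 1 h.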

[8] = qHTS assay to identify small molecule agonists of the hypoxia (HIF-1) signaling pathway - cell viability counter screen (AID 1224844; calls by dose curve; also: nearly all actives have a fitted effect of over 50% in size)
Procedure, shortened: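 Cytotoxicity was measured in parallel with the HRE-driven beta-lactamase readout: after 17 hrs of compound exposure at 37C, HRE-bla ME-180 cells received CellTiter-Glo and luminescence was recorded 30 min later.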

[9] = qHTS assay to identify small molecule agonists of H2AX (AID 1224845; active = well fitted activation curve with a large enough effect in the signal ratio in the repeat runs, not every such curve was filed as active; the % refers to the signal ratio)
Procedure, shortened: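 Wild-type CHO-K1 cells plated overnight, then exposed 3 hr at 37C to compounds at 15 concentrations (0.76% DMSO). Lysed, then HTRF anti-pH2AX(S139)-cryptate/anti-H2AX-d2 detection after 24 hr at room temperature; emissions 665 and 620 nm.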

[10] = qHTS assay to identify small molecule agonists of the hypoxia (HIF-1) signaling pathway (AID 1224846; active = well fitted activation curve with a large enough effect in the signal ratio in the repeat runs, not every such curve was filed as active; the % refers to the signal ratio)
Procedure, shortened: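 Compounds from the Tox21 10K library, dissolved in DMSO, are tested for induction of a hypoxia response element–controlled beta-lactamase reporter in ME-180 cells. Exposure lasts 17 hrs at 37C after a 5 hr settling period, followed by CCF4-AM FRET substrate.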

[11] = qHTS assay to identify small molecule agonists of H2AX - cell viability counter screen (AID 1224847; calls by dose curve; also: top concentration of the series differs between compounds; nearly all actives have a fitted effect of over 30% in size)
Procedure, shortened: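 Viability of CHO-K1 (wild type) cells after 3 hr compound exposure was measured by CellTiter-Glo luminescence.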

[12] = qHTS RealTime-Glo MT Cell Viability Assay in HepG2 cells - 24 hour (AID 1224867); also: nearly all actives have a fitted effect of over 50% in size
Procedure, shortened: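 Compound treatment began 5 h after plating HepG2 cells (600/well) with NanoLuc luciferase and prosubstrate. Plates stayed at 37 C for 40 h; luminescence was captured at six time points, 0 h through 40 h.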

[13] = qHTS RealTime-Glo MT Cell Viability Assay in HEK293 cells - 32 hour (AID 1224868); also: top concentration of the series differs between compounds; nearly all actives have a fitted effect of over 50% in size
Procedure, shortened: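 Quantitative high-throughput screen of the Tox21 10K library in HEK293: cells and RealTime-Glo reagents plated together, compound added at 5 h, luminescence monitored through 40 h at 37 C.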

[14] = A CellTox Green Cytotoxicity Assay to monitor cytotoxicity in HEK293 cells - 0 hour (AID 1224869); also: nearly all actives have a fitted effect of over 50% in size
Procedure, shortened: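 Cells (HEK293, 600/well) and dye reagent are dispensed together. After 5 h at 37 C, 23 nL compound is pinned in. Plates stay at 37 C for 40 h with fluorescence read at 0h, 8h, 16h, 24h, 32h and 40h.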

[15] = qHTS assay to identify small molecule antagonists of the estrogen related receptor signaling pathway with the pleiotropic PPARgamma coactivator (PGC) from Tox21 10K library (AID 1224841; call rule not given here)
Procedure, shortened: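 Steps: plate 2,000 PGC/ERR cells per well; incubate 6 h at 37 C with 5% CO2; transfer compounds from DMSO stocks by pin tool; incubate 18 h at 37 C; add One-Glo; measure luminescence 30 min later.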

[16] = qHTS assay to identify small molecule agonists of the estrogen related receptor signaling pathway with the pleiotropic PPARgamma coactivator (PGC) from Tox21 10K library (AID 1224842); also: nearly all actives have a fitted effect of over 15% in size
Procedure, shortened: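 PGC/ERR reporter cells (NTP line) were seeded 2,000 per well, rested 6 h at 37 C/5% CO2, then pin-dosed with compounds in DMSO for 18 h at 37 C; luciferase read by One-Glo luminescence after 30 min at room temperature.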

[17] = qHTS assay to identify small molecule antagonists of the estrogen related receptor (ERR) signaling pathway from Tox21 library (AID 1224848); also: nearly all actives have a fitted effect of over 50% in size
Procedure, shortened: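 Tox21 10K compounds in DMSO tested for ERR pathway antagonism in NTP's ERR cell line; 18 h, 37 C exposure; ONE-Glo luminescence.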

[18] = qHTS assay to identify small molecule agonists of the estrogen related receptor (ERR) signaling pathway from Tox21 library (AID 1224849; calls by dose curve; also: nearly all actives have a fitted effect of over 15% in size); conditions: ERR reporter cell line, ONE-Glo luciferase, 18 h; at 92.4 µM (top of the series) unless noted
Procedure, shortened: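 Cells carrying the ERR reporter were plated and allowed to settle for 6 h, exposed to library compounds for 18 h at 37 C, then lysed with ONE-Glo and luminescence measured.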

[19] = target: Luciferin 4-monooxygenase (Photinus pyralis) (UniProt P08659); assay: qHTS assay to identify small molecule inhibitors of firefly luciferase (AID 1224835); also: nearly all actives have a fitted effect of over 25% in size
Sequence of Luciferin 4-monooxygenase (Photinus pyralis) (P08659 whole entry, looked up): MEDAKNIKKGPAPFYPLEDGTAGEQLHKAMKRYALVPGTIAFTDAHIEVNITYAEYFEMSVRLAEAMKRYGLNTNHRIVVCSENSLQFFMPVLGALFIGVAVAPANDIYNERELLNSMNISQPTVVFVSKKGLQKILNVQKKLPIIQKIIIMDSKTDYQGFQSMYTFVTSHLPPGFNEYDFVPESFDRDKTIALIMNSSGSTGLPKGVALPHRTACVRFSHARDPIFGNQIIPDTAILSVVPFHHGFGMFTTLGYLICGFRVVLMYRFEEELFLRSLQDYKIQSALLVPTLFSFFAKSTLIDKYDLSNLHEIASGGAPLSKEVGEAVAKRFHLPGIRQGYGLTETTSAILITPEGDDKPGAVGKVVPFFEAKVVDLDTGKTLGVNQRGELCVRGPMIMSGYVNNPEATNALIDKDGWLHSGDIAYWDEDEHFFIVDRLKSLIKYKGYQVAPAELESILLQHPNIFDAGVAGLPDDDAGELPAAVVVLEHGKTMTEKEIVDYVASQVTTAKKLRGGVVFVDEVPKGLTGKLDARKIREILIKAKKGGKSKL
Procedure, shortened: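 Quantitative HTS format; KM concentrations of both substrates. Purified P. pyralis FLuc activity quantified from luminescence images.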
% is scaled to controls: 0 for no effect and ±100 for the full control effect.

CCc1cc(OC)c(C[C@H](C)N)cc1OC
inactive: Potency [1] | Potency [2] | Potency [3] | Potency [4] | Potency [5] | Potency [6] | Potency [7] | Potency [8] | outcome [9] | outcome [10] | Potency [11] | Potency [12] | Potency [13] | outcome [14]

O=C(Cl)c1ccccc1
inactive: Potency [1] | Potency [2] | Potency [3] | Potency [4] | Potency [5] | Potency [6] | Potency [15] | Potency [16] | Potency [7] | Potency [8] | outcome [9] | outcome [10] | Potency [11] | Potency [17] | activity change, positive = activation [18] 7.58% | Potency [12] | Potency [13] | outcome [14]

CC(Cc1ccccc1)NCCCCl (stereo unspecified)
inactive: Potency [1] | Potency [2] | Potency [3] | Potency [4] | Potency [5] | Potency [6] | Potency [7] | Potency [8] | outcome [9] | outcome [10] | Potency [11] | Potency [12] | outcome [14]

CCCC[N+](=O)[O-]
inactive: Potency [1] | Potency [2] | Potency [3] | Potency [4] | Potency [5] | Potency [6] | Potency [15] | Potency [16] | Potency [7] | Potency [8] | outcome [9] | outcome [10] | Potency [11] | Potency [17] | Potency [12] | Potency [13] | outcome [14]

CCCCCCCC(=O)Cl
inactive: Potency [1] | Potency [19] | Potency [3] | Potency [4] | Potency [5] | Potency [6] | Potency [7] | Potency [8] | outcome [9] | outcome [10] | Potency [11] | Potency [12] | outcome [14]

CCCCCCCCBr
inactive: Potency [1] | Potency [19] | Potency [4] | Potency [5] | Potency [6] | Potency [7] | Potency [8] | outcome [9] | outcome [10] | Potency [11] | Potency [12] | Potency [13] | outcome [14]

CCCCCCC(=O)CCCCCC/C=C/C[C@@H](O)[C@H](O)[C@@](N)(CO)C(=O)O
inactive: viability change, negative = cytotoxic [1] 6.53% [at 19 µM] | activity change, negative = inhibition [19] -3.87% [at 23.6 µM] | activity change, negative = cytotoxicity [3] -0.0318% [at 19 µM] | activity, negative = inhibition [4] -1.56% [at 19 µM] | activation [5] -1.84% [at 19 µM] | viability change, negative = cytotoxic [6] 12.4% [at 19 µM] | activation [7] -1.25% [at 19 µM] | activity change, negative = cytotoxicity [8] 0.46% [at 15.8 µM] | activation (H2AX phosphorylation) [9] -0.061% [at 31.6 µM] | activation [10] -0.0517% [at 15.8 µM] | activity change, negative = cytotoxicity [11] -0.19% [at 31.6 µM] | activity change, negative = cytotoxicity [12] 0.745% [at 15.8 µM] | cytotoxicity [14] 0.947% [at 15.8 µM]

O=C(O)C(Br)(Br)Br
inactive: Potency [1] | Potency [2] | Potency [3] | Potency [4] | Potency [5] | Potency [6] | Potency [15] | Potency [16] | Potency [7] | outcome [9] | outcome [10] | Potency [11] | Potency [17] | activity change, positive = activation [18] 0.595% | Potency [12] | outcome [14]

O=C(Cl)C(Cl)Cl
inactive: Potency [1] | Potency [2] | Potency [3] | Potency [4] | Potency [5] | Potency [6] | Potency [7] | Potency [8] | outcome [9] | outcome [10] | Potency [11] | Potency [12] | Potency [13] | outcome [14]
